# Source: PubChem BioAssay AID651640 (Broad Institute, 2012)
# Several values for one entry are separate records, joined by “and”; a condition that tells them apart may be missing. Equal values may be shown once. Among all 350,000 compounds or so, about 6,000 (1.7%) were called active. Roughly 5% stayed inconclusive and do not appear here. Rule as the data show it: active = CPE inhibition above about 20% (passing the limit was not always enough); inconclusive = no clear call, values can overlap the other calls; tested in BHK-21 cells. What follows is part of a selection rich in actives, with near analogues and random picks from the rest. More than one record can exist for a structure, and the calls need not agree.
# Assay: inhibitors of DENV2 cytopathic effect, primary screen, cell-based, plate reader, single concentration (AID 651640);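 also: 0% = median of neutral control wells and 100% = median of positive control wells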
# Conditions: DENV2-infected cells, cytopathic effect rescue, at 9.99 µM, stronger effect = higher value
row,Compound,CPE inhibition
1,CCS(=O)(=O)N1Cc2cc(C(=O)N(C)C)nc(-c3cccc(-c4ccc(C#N)cc4)c3)c2[C@H]1CCO,20.3% (active)
2,CN1C(=O)c2cc(NS(=O)(=O)c3ccccc3F)ccc2OC[C@@H]2O[C@@H](CC(=O)NC3Cc4ccccc4C3)CC[C@@H]21,11.5% (inactive)
3,CC(C)NC(=O)N(C)C[C@H]1OCCCC[C@H](C)Oc2ccc(NC(=O)CCC(F)(F)F)cc2C(=O)N([C@H](C)CO)C[C@H]1C,7.36% (inactive)
4,O=C(C[C@H]1CC[C@@H]2[C@H](COC[C@H](O)CN2S(=O)(=O)c2ccc(Cl)cc2)O1)N[C@@H]1CCN(Cc2ccccc2)C1,-1.97% (inactive)
5,O=C(NC(=S)Nc1ccc(Br)cc1F)C1CCCCC1,-4% (inactive)
6,CCN1CCN(CC(=O)c2cc(OC)c(OC)c(OC)c2)CC1,-1.76% (inactive)
7,CN1C(=O)c2cc(NC(=O)C3CCCC3)ccc2OC[C@H]2O[C@@H](CC(=O)NCCc3ccncc3)CC[C@H]21,5.23% (inactive)
8,CCCN1C[C@H](C)[C@H](OC)CN(C)C(=O)c2cc(NC(=O)C3CCOCC3)ccc2OC[C@@H]1C,-12% (inactive)
9,CCOC(=O)c1cccc(NC(=O)CCOc2ccccc2)c1,-0.064% (inactive)
10,COCC(=O)Nc1ccc2c(c1)C(=O)N(C)C[C@@H](OC)[C@@H](C)CN(C(=O)c1ccccc1)[C@@H](C)CO2,0.375% (inactive)
11,C[C@@H]1CN([C@H](C)CO)C(=O)c2cc(C#CCN(C)C)cnc2O[C@@H]1CN(C)C(=O)Cc1cccnc1,6.92% (inactive)
12,C[C@@H]1CN([C@H](C)CO)C(=O)c2cc(NC(=O)Nc3ccccc3)ccc2O[C@@H](C)CCCCO[C@@H]1CN(C)Cc1ccncc1,-2.85% (inactive)
13,O=C(NC[C@@H]1[C@H](c2ccccc2)[C@H](CO)N1CC1CCCC1)c1cccnc1,54.5% (active)
14,COCC(=O)N[C@@H]1C[C@@H]2O[C@@H](CO)CC[C@@H]2O[C@@H]1CCc1ccc(-c2ccccc2)cc1,14.8% (inactive)
15,CCCC#Cc1ccc2c(c1)O[C@H](CN(C)C(=O)c1ccncc1)[C@H](C)CN([C@H](C)CO)S2(=O)=O,-4.65% (inactive)
16,C/C=C/c1cnc2c(c1)C(=O)N([C@@H](C)CO)C[C@@H](C)[C@H](CN(C)C(=O)c1cnccn1)O2,-1.7% (inactive)
17,C[C@H]1CN([C@@H](C)CO)C(=O)c2cc(-c3ccccc3F)cnc2O[C@@H]1CN(C)C,-7.94% (inactive)
18,O=C(C[C@@H]1C[C@@H]2c3cc(NC(=O)NC4CCCC4)ccc3O[C@@H]2[C@@H](CO)O1)NCc1ccccc1,-0.285% (inactive)
19,COc1cccc(-c2cn(CC[C@H]3CC[C@H](NC(=O)CN(C)C)[C@H](CO)O3)nn2)c1,-8.73% (inactive)
20,CO[C@@H]1CN(C)C(=O)c2ccc(NC(=O)NC(C)C)cc2OC[C@@H](C)N(C(=O)NC(C)C)C[C@H]1C,9.11% (inactive)
21,O=C(C[C@@H]1C[C@H]2c3cc(NS(=O)(=O)c4ccc(F)cc4)ccc3O[C@H]2[C@H](CO)O1)NC1CCCC1,-5.59% (inactive)
22,C[C@H]1CN([C@@H](C)CO)S(=O)(=O)c2ccc(C#Cc3ccncc3)cc2O[C@@H]1CN(C)C(=O)Nc1ccc2c(c1)OCO2,13.3% (inactive)
23,COCc1cn(CC[C@@H]2CC[C@@H](NC(=O)Cc3cccnc3)[C@@H](CO)O2)nn1,-4.68% (inactive)

row,Compound,CPE inhibition
1,C[C@@H]1CN([C@H](C)CO)C(=O)c2ccccc2-c2ccccc2CO[C@H]1CN(C)C(=O)CCC(F)(F)F,1.69% (inactive)
2,C[C@H](CO)N1C[C@H](C)[C@@H](CN(C)C(=O)Nc2ccnc(N3CCOCC3)c2)OCc2ccccc2-c2c(n(C)c3ccccc23)C1=O,-11.2% (inactive)
3,CO[C@H]1CN(C)C(=O)c2ccc(NC(=O)C3CC3)cc2OC[C@@H](C)N(C(=O)CN2CCOCC2)C[C@H]1C,41.3% (active)
4,COCC(=O)N1[C@H](CO)[C@H](c2ccccc2C2=CCCCC2)[C@@H]1C#N,5.95% (inactive)
5,C[C@H](CO)N1C[C@H](C)[C@@H](CN(C)C(=O)c2cnccn2)Oc2ncc(Br)cc2C1=O,17.4% (inactive) and 62.5% (active)
6,C[C@H]1CN([C@@H](C)CO)C(=O)c2cc(C3=CCCC3)cnc2O[C@H]1CN(C)Cc1ccccc1C(=O)O,10.8% (inactive)
7,O=C(C[C@H]1C[C@H](C(=O)N2CCOCC2)[C@@]2(CCC3CCCC3)c3[nH]c4ccc(Cl)cc4c3CCN2C1=O)NCc1ccco1,88.4% (active)
8,C[C@H]1CCCCO[C@H](CN(C)S(=O)(=O)c2ccc(F)cc2)[C@@H](C)CN([C@@H](C)CO)C(=O)c2cc(NS(=O)(=O)c3cn(C)cn3)ccc2O1,12.6% (inactive)
9,CCC(=O)Nc1ccc2c(c1)C(=O)N(C)C[C@H](OC)[C@H](C)CN(C(=O)c1ccccc1F)[C@@H](C)CO2,23.7% (active)
10,Cc1noc(C)c1NC(=O)Nc1cccc2c1O[C@H](CN(C)S(C)(=O)=O)[C@H](C)CN([C@H](C)CO)C2=O,6.73% (inactive)
11,O=C(N[C@H]1CC[C@H](CCNS(=O)(=O)c2ccc(F)cc2)O[C@H]1CO)C1CCC1,0.0715% (inactive)
12,Cn1cnc(S(=O)(=O)N2C[C@@H]3N[C@H](C2)C3c2ccc(/C=C/c3ccccc3)cc2)c1 (some centres not stated),1.24% (inactive) and -2.99% (inactive)
13,COc1ccc2c3c([nH]c2c1)[C@H](CO)N(Cc1cccc(F)c1)CC31CCN(Cc2ccccn2)CC1,5.05% (inactive)
14,O=C(C[C@H]1CC[C@@H]2[C@H](COC[C@H](O)CN2C(=O)c2ccc3c(c2)OCO3)O1)NC1CCC1,2.16% (inactive)
15,COc1ccc(CN2C[C@H]3CON(C)[C@H]3C[C@H]2c2ccc(-c3cccc(F)c3)cc2)cc1,27.4% (active)
16,COc1ccc2cc(-c3[nH]ncc3CNCCn3nc(C)cc3C)ccc2c1,22.2% (active)
17,COc1ccc(S(=O)(=O)N(C)C[C@H]2OCCCC[C@H](C)Oc3ccc(NS(=O)(=O)c4c(C)noc4C)cc3C(=O)N([C@@H](C)CO)C[C@@H]2C)cc1,-3.17% (inactive)
18,CNC(=O)C[C@H]1CC[C@H]2[C@@H](COc3ccc(NS(=O)(=O)c4ccc(F)cc4)cc3C(=O)N2C)O1,-4.93% (inactive)
19,CC(C)c1nc2cc(C(=O)NC(C)c3cnn(C)c3)ccc2o1 (configuration not stated),1.88% (inactive)
20,C[C@H](CO)N1C[C@H](C)[C@H](CN(C)Cc2ccncc2)Oc2ccc(N(C)C)cc2C1=O,24.8% (active)
21,C[C@@H]1CN([C@@H](C)CO)C(=O)c2cccc(NS(=O)(=O)c3ccc(Cl)cc3)c2O[C@@H]1CN(C)Cc1ccccc1,10.9% (inactive)
22,C[C@@H]1CN([C@@H](C)CO)C(=O)c2cccc(NC(=O)CCCCCC(=O)Nc3ccccc3N)c2O[C@H]1CN(C)C(=O)Nc1cccc2ccccc12,20.8% (active)
23,COCC#Cc1ccc([C@@H]2[C@@H](CO)N3C(=O)CN(C(=O)C4CCCC4)C[C@@H]23)cc1,-7.7% (inactive)

row,Compound,CPE inhibition
1,C[C@H]1CN([C@@H](C)CO)C(=O)Cc2cc(NC(=O)C3CCCCC3)ccc2O[C@H]1CN(C)C(=O)Nc1ccc(C(F)(F)F)cc1,-1.37% (inactive)
2,C[C@H](CO)N1C[C@H](C)[C@@H](CN(C)Cc2ccccn2)Oc2ncc(C3=CCCC3)cc2C1=O,49.6% (active)
3,C/C=C/c1cccc(-c2nc(C(=O)NCCN3CCCCC3)cc3c2[C@@H](CCO)N([S@](=O)C(C)(C)C)C3)c1,8.26% (inactive)
4,C[C@H]1CN([C@@H](C)CO)C(=O)c2cc(NS(=O)(=O)c3cccs3)ccc2O[C@@H]1CN(C)C(=O)Nc1cccc2ccccc12,-2.31% (inactive)
5,COc1ccc(C#Cc2ccc([C@@H]3[C@@H](CO)N4CCCCN(C(=O)c5ccncc5)C[C@@H]34)cc2)cc1,50.9% (active)
6,COc1ccc(NC(=O)N(C)C[C@H]2OCCCC[C@@H](C)Oc3ccc(NC(=O)NC4CCCCC4)cc3C(=O)N([C@H](C)CO)C[C@H]2C)cc1,9.97% (inactive)
7,C[C@H]1CCCCO[C@H](CN(C)Cc2ccc(C(F)(F)F)cc2)[C@@H](C)CN([C@@H](C)CO)C(=O)c2cc(NC(=O)C3CCCCC3)ccc2O1,-17.3% (inactive)
8,O=C(NC1CCCCC1)C1CC(=O)N(CCc2ccccc2)C1 (configuration not stated),-1.18% (inactive)
9,O=C(C[C@@H]1CC[C@H](NC(=O)Cc2ccccn2)[C@H](CO)O1)NCCc1ccncc1,1.65% (inactive)
10,CCN1[C@@H]2Cn3c(ccc(-c4cccc(OC)c4)c3=O)[C@H]1[C@@H](C(=O)N(C)C)[C@@H]2CO,-1.41% (inactive)
11,CCCNC(=O)C[C@@H]1CC[C@H]2[C@@H](COC[C@H](O)CN2C(=O)Nc2ccc(Cl)c(Cl)c2)O1,2.89% (inactive)
12,O=C(Nc1nnc(-c2ccccc2)o1)c1cc(-c2cccs2)nc2ccccc12,-13.1% (inactive)
13,C[C@@H]1CN([C@@H](C)CO)C(=O)c2cc(NC(=O)Nc3ccc(C(F)(F)F)cc3)ccc2O[C@@H]1CN(C)Cc1ccncc1,31.1% (active)
14,O=C([C@@H]1[C@@H](CO)[C@@H]2Cn3c(ccc(-c4cncnc4)c3=O)[C@@H]2N1C(=O)C1CCC1)N1CCCCC1,-0.056% (inactive)
15,COCCNC(=O)C[C@H]1CC[C@@H]2[C@H](COc3ccc(NC(=O)Nc4cccc(F)c4)cc3C(=O)N2C)O1,-0.175% (inactive)
16,O=C(C[C@@H]1CC[C@H]2[C@@H](COC[C@H](O)CN2S(=O)(=O)c2ccccc2)O1)NCCN1CCCC1,-4.25% (inactive)
17,COc1ccc(CN(C)C[C@H]2OCCCC[C@H](C)Oc3ccc(NC(=O)Nc4ccc5c(c4)OCO5)cc3C(=O)N([C@H](C)CO)C[C@@H]2C)cc1,-3.02% (inactive)
18,C[C@@H]1CN([C@H](C)CO)C(=O)c2cc(C#CCC3CCCC3)cnc2O[C@H]1CN(C)Cc1ccccn1,15.8% (inactive)
19,CC1(Cc2cccc(C#N)c2)C(=O)Nc2ccc(-c3cccc(C(F)(F)F)c3)cc21 (configuration not stated),94.5% (active)
20,Cc1noc(C)c1S(=O)(=O)Nc1ccc2c(c1)CC(=O)N([C@@H](C)CO)C[C@H](C)[C@H](CN(C)C(=O)Nc1ccccc1)O2,-4.97% (inactive)
21,C=CC[C@]1(C(=O)NCC(O)CO)N=C(c2ccc(OCCCO)cc2)O[C@H]1c1ccccc1 (some centres not stated),1.79% (inactive)
